# This excerpt belongs to a sample that is enriched for hits.
# nsP2pro inh – CHIKV nsP2 protease inhibition, primary qHTS | AID 1964107 | actives 1.1% (n = 31,000) | Potency, µM (titrated, usually from 24.9 µM), for the others: at the highest dose activity change, negative = inhibition, most hits filed as inhibitors | FRET peptide cleavage, nsP2pro, fluorescence 1 h | Q8JUX6; note: nearly all actives have a fitted effect of over 60% in size
#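 FRET cleavage of 2.5 uM peptide 2 by 150 nM CHIKV protease domain at pH 8.0 (Tris, Tween 20). Compounds at 7 concentrations (up to 25 uM) preincubated 15 min. Fluorescence read after 1 h at room temperature.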
# CHIKV nsP2 cell – cell-based CHIKV nsP2 protease inhibition, secondary; actives 10% (n = 450); Potency, µM (top dose mostly 51.1 µM), without a hit: at the top dose activity change, negative = inhibition, actives largely listed as inhibitors; shares compounds with nsP2pro inh; cell-based CHIKV nsP2 protease reporter assay; note: nearly all actives have a fitted effect of over 70% in size
# NSP2 full ctr – full-length CHIKV NSP2 protease inhibition, selectivity | Potency, µM (titrated, usually from 50.7 µM), for the others: at the top dose activity change, negative = inhibition, most hits filed as inhibitors | Full-length CHIKV NSP2 protease enzymatic counterscreen | actives 39% (n = 410) | shares compounds with nsP2pro inh; note: nearly all actives have a fitted effect of over 65% in size
# Furin counter – inhibits human furin in a CHIKV nsP2 protease selectivity counterscreen; actives 6% (n = 410); Potency, µM (titrated, usually from 50.6 µM), for inactives: top-dose activity change, negative = inhibition, hits mostly inhibitors; shares compounds with nsP2pro inh; Recombinant human furin enzymatic counterscreen, fluorogenic substrate
# Target sequence (P09958 whole entry, looked up): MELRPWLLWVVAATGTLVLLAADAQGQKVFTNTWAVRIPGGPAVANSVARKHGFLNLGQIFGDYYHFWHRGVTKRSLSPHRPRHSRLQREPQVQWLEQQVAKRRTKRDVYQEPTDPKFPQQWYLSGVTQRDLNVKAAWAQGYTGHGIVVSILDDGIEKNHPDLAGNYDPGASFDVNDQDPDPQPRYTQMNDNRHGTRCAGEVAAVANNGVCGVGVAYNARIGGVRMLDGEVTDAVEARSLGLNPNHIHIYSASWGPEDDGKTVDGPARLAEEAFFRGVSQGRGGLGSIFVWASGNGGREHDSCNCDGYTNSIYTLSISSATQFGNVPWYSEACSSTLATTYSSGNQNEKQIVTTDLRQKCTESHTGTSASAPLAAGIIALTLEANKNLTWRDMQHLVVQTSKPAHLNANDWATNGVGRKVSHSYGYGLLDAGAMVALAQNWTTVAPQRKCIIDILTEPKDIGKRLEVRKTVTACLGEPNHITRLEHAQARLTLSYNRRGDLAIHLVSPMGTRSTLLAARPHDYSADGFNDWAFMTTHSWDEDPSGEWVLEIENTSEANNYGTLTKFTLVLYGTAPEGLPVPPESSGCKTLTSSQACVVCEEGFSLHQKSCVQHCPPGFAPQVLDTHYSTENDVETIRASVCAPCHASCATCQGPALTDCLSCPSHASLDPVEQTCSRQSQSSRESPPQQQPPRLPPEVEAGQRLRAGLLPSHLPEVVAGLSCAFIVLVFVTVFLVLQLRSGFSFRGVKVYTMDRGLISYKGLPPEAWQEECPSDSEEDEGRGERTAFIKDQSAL
# nsP2 NS23 pep – nsP2pro inhibition on native NS2/3 peptide substrate; AID 1964103; Purified CHIKV nsP2 protease, endogenous NS2/3 peptide cleavage; Potency, µM (series often up to 51 µM), without a hit: top-dose activity change, negative = inhibition, actives largely listed as inhibitors; shares compounds with nsP2pro inh; actives 34% (n = 410); note: nearly all actives have a fitted effect of over 55% in size
# Papain counter – papain protease inhibition, counterscreen for nsP2pro inhibitors | shares compounds with nsP2pro inh | purified papain protease activity, enzymatic inhibition | Potency, µM (series often up to 51 µM), for inactives: at the highest dose activity change, negative = inhibition, usual class: inhibitors | actives 5% (n = 410)
# nsP2pro confirm – confirmation of CHIKV nsP2 protease inhibitors. actives 43% (n = 410). shares compounds with nsP2pro inh. AID 1964105. CHIKV nsP2 protease enzymatic activity, qHTS. Potency, µM (titrated, usually from 25.5 µM), for the others: top-dose activity change, negative = inhibition, actives largely listed as inhibitors; note: nearly all actives have a fitted effect of over 75% in size
# HCV NS3 4A cs – inhibits HCV NS3/4A protease in an nsP2pro selectivity counterscreen; shares compounds with nsP2pro inh; HCV NS3/4A protease biochemical counterscreen; Potency, µM (highest dose often 50.9 µM), actives largely listed as inhibitors; actives 20% (n = 410); AID 1964106; note: nearly all actives have a fitted effect of over 55% in size
# The depositor's hits bear a star; i = inactive; ? = inconclusive; [ ] = remark or other dose. Calls come from the whole dose curve. % is set by controls: 0 for no effect and ±100 for the full control effect; potency is the fitted concentration of half-maximal effect.
SMILES,nsP2pro inh,others
COc1ccc(-c2nc(S(=O)(=O)c3ccc(C)cc3)c(NCc3ccccc3)o2)cc1,4.47µM*,CHIKV nsP2 cell=?;NSP2 full ctr=?;Furin counter=-4.0%;nsP2 NS23 pep=?;Papain counter=13µM*;nsP2pro confirm=7.98µM*;HCV NS3 4A cs=i
O=C1c2ccccc2NC(c2ccc(-c3ccc(F)cc3)o2)N1O (centres undefined),-4.3%,
C=C[C@]1(C)C[C@@H](OC(=O)CSC2C[C@H]3CC[C@@H](C2)N3C)C2(C)[C@H](C)CCC3(CCC(=O)[C@H]32)[C@@H](C)[C@@H]1O (some centres undefined),10.9%,
Cc1ccccc1C(=O)N1CCCN(c2ccc3nnc(-c4ccccc4)n3n2)CC1,-0.2%,
O=C(Nc1cccc(C(F)(F)F)c1)c1cnn(-c2cccc(F)c2)c1C1CCNCC1,8.91µM*,CHIKV nsP2 cell=113.7%;NSP2 full ctr=11.6µM*;Furin counter=-7.0%;nsP2 NS23 pep=?;Papain counter=2.5%;nsP2pro confirm=?;HCV NS3 4A cs=7.3µM*
CCOC(=O)c1ccoc1-c1ccc2ncnc(NCc3ncc[nH]3)c2c1,-0.8%,
COc1ccc(-c2ccc(NS(=O)(=O)c3ccccc3)cc2)nn1,-2.0%,
O=C(O)CCc1ccc(-c2cccs2)n1CC(=O)Nc1ccccc1C(F)(F)F,10.4%,CHIKV nsP2 cell=-6.6%;NSP2 full ctr=-22.6%;Furin counter=-16.4%;nsP2 NS23 pep=-29.7%;Papain counter=-15.7%;nsP2pro confirm=?;HCV NS3 4A cs=i
COc1cccc(-c2nc(-c3ccc(C(=O)O)cc3)no2)c1,i,
CC(C)C1=NOC2(CCN(C3COC3)CC2)C1,2.0%[39.2 µM],
CNC1=C(c2ccc(F)cc2)C(=O)N(Cc2ccccc2)C1,-8.9%,
CC(=O)N1CCC(C(=O)NC2CCc3n[nH]c(=O)n3CC2)CC1 (centres undefined),i,
COCC1CN(Cc2ccc(Br)s2)CC12CCNCC2 (centres undefined),?,CHIKV nsP2 cell=?;NSP2 full ctr=?;Furin counter=-14.4%;nsP2 NS23 pep=?;Papain counter=-2.6%;nsP2pro confirm=?;HCV NS3 4A cs=?
Cc1nc(C2CCN(C(=O)Cc3ccccc3)CCN2C(=O)Cc2ccccc2)n[nH]1 (centres undefined),?,CHIKV nsP2 cell=1.1%;NSP2 full ctr=?;Furin counter=-2.2%;nsP2 NS23 pep=?;Papain counter=-1.8%;nsP2pro confirm=?;HCV NS3 4A cs=?
COc1ccc(-c2ccc3nc(-c4ccc(F)c(F)c4)oc3c2)c(OC)c1OC,-1.1%,
CCOC(=O)c1c2c3c(cccc3[nH]c1=O)C(=O)c1ccccc1-2,?,CHIKV nsP2 cell=6.0%;NSP2 full ctr=3.8%;Furin counter=-3.6%;nsP2 NS23 pep=i;Papain counter=-15.4%;nsP2pro confirm=7.0%;HCV NS3 4A cs=i
CN(Cc1cccc(N2CCN(Cc3c(Cl)ccc(Cl)c3Cl)CC2)c1)[S+](C)(=O)[O-],-1.5%,
NC(=O)[C@H]1C[C@@H](O)[C@H](O)[C@H]2[C@@H]1SC(=Nc1ccc(Cl)cc1)N2CC1CCCCC1,3.8%,
COc1ccc(-c2noc(-c3cccnc3NCc3ccco3)n2)cc1,?,CHIKV nsP2 cell=-4.0%
COCc1nnc2n1CCC(NC(=O)CCc1c(C)noc1C)CC2 (centres undefined),-8.9%,
O=C(c1ccc(C(F)(F)F)cc1)N1CCC2(CC1)CNc1ccccc1[S+](=O)([O-])N2,-4.5%,
Cc1ccc(S(=O)(=O)Nc2cc(F)ccc2C(=O)Nc2nc(-c3ccccc3)cs2)cc1,i,
O=C(Nc1cccc(Cc2ccccc2)n1)c1ccc(-c2cccc([N+](=O)[O-])c2)o1,10µM*,CHIKV nsP2 cell=47.9%;NSP2 full ctr=?;Furin counter=0.3%;nsP2 NS23 pep=-14.2%;Papain counter=-9.6%;nsP2pro confirm=?;HCV NS3 4A cs=i
Cn1nnnc1SCCNCc1ccccc1OCc1ccccc1F,-22.6%,
Cc1ccnc(N(C)C(=S)N2CCN(c3cccc(C(F)(F)F)c3)CC2)c1,-3.1%,
SMILES,nsP2pro inh,others
O=c1[nH]c2ccc(S(=O)(=O)Nc3cc(Cl)ccc3O)cc2o1,25.9%,
O=C(Nc1cncc(Cc2ccccc2)c1)c1ccc(-c2cccc([N+](=O)[O-])c2)o1,-11.9%,
S=C(SSC(=S)N1CCCCC1)N1CCCCC1,2.48µM*,CHIKV nsP2 cell=12.6µM*;NSP2 full ctr=14.6µM*;Furin counter=-1.7%;nsP2 NS23 pep=16.3µM*;Papain counter=-24.6%;nsP2pro confirm=3.57µM*;HCV NS3 4A cs=i
Cc1cn2c(N)c(Cl)cc(C(=O)NCC3CCN(CC(C)C)CC3)c2n1,36.5%,
Cc1cc(NC(=O)Nc2nnc(C3CCCCC3)s2)ccc1Cl,-2.2%,
C=C1C[C@]23C[C@H]1CC[C@H]2[C@@]12C=C[C@H](O)[C@@](C)(C(=O)O1)[C@H]2[C@@H]3C(=O)O,-12.0%,
CCc1nc(C(N)=O)c(Nc2ccc(N3CCC(N4CCN(C)CC4)CC3)c(OC)c2)nc1NC1CCOCC1,-10.2%,
O=c1c(O[C@@H]2OC([C@H](O)CO)[C@H](O)[C@H]2O)c(-c2ccc(O)c(O)c2)oc2cc(O)cc(O)c12 (some centres undefined),23.6%,
CC(=O)N1CCOc2ccc(CCC(=O)N3CCN(C4CCCCC4)CC3)cc2C1,i,
Cc1nn(-c2ccccn2)c(C)c1[C@@H]1C=C[C@@H](NC(=O)NC(C)C)C1,10µM*,CHIKV nsP2 cell=?;NSP2 full ctr=18.8µM*;Furin counter=-8.0%;nsP2 NS23 pep=?;Papain counter=-5.2%;nsP2pro confirm=13µM*;HCV NS3 4A cs=13.3µM*
COC(=O)N(C)Cc1cccc(N2CCN(S(=O)(=O)c3cccc4ccccc34)CC2)c1F,i,
Cc1c(Cl)cccc1NC(=O)Cn1c(CCC(=O)O)ccc1-c1cccs1,6.3%,
O=C(O)c1ccc(-c2ccc(NC(=O)c3cccs3)cn2)cc1,-10.3%,
Cc1ccnc(NC(=S)N2CCN(c3ccc(Cl)cc3Cl)CC2)c1,i,
O=C1c2ccccc2NC(c2ccc(-c3cccs3)o2)N1O (centres undefined),5.62µM*,CHIKV nsP2 cell=-30.1%;NSP2 full ctr=32.0%;Furin counter=-13.9%;nsP2 NS23 pep=3.9%;Papain counter=-5.2%;nsP2pro confirm=34.4%;HCV NS3 4A cs=i
Cc1cccc(NC(=O)CSc2cc(C)c3ccccc3n2)c1,-16.2%,
CCCCCCCCN=C(N)NC(N)=NCc1ccc(Cl)c(Cl)c1,98.2%,
O=C(Nc1ccc(Cl)c(C(F)(F)F)c1)Nc1cccc(-c2ccncc2)n1,1.4%,
O=C(COc1ccccc1[N+](=O)[O-])N1CCN(CCc2ccncc2)CC1,?,CHIKV nsP2 cell=9.3%
N#Cc1ccc(-c2ccc(CNc3ccc(N4CCC(C#N)CC4)cc3)o2)cc1,10µM*,CHIKV nsP2 cell=?;NSP2 full ctr=?;Furin counter=-8.7%;nsP2 NS23 pep=?;Papain counter=-16.3%;nsP2pro confirm=?;HCV NS3 4A cs=2.59µM*
